# Test results as given in PubChem BioAssay (Tox21).
# Results filed as inconclusive are left out. Values without a mark were called inactive. Activity calls are given as the source filed them. Calls follow the shape of the full dose curve.
# Target: D(2) dopamine receptor (Homo sapiens) (UniProt P14416)
# Experiment: Dopamine D2 receptor (DRD2) small molecule agonists, cell-based qHTS assay (AID 1963594); also: nearly all actives have a fitted effect of over 35% in size
# Conditions: HEK293-DRD2 cAMP HTRF, agonist mode, 30 min; series mostly up to 92.4 µM; activation: at the top concentration
# From the text: National Center for Advancing Translational Sciences [NCATS]
# Division of Preclinical Innovation [DPI]
# U.S. Environmental Protection Agency [EPA]
# National Institutes of Environmental Health Sciences [NIEHS]
# National Toxicology Program [NTP]
# U.S. Food and Drug Administration [FDA]
# DRD2 is the D2 subtype of the dopamine receptor, which is coupled to Gi subtype of G protein-coupled receptor. This G protein-coupled receptor inhibits adenylyl cyclase activity. The DRD2-HEK293 cell line stably expressing D2 dopamine receptor can be used for screening agonists and antagonists of interactions between D2 and its ligands. The Hek293-DRD2 cAMP assay is based on HTRF technology. It measures changes of cAMP accumulation in response to Gi coupled GPCR activation or inhibition.
# Tox21 Assay Protocol Summary:
# DRD2-Hek293 cells were dispensed at 600 cells/3uL/well in 1536-well white plates using a Multidrop Dispenser. After the assay plates were incubated at a 37 C/5% CO2 incubator for 24 h, 1 uL of Ro20-1724 at final concentration of 0.1 mM was transferred to the assay plate by a Flying Reagent Dispenser. Following Ro20-1724 addition, 23 nL of compound dissolved in DMSO, positive controls or DMSO only was added to the assay plates via Wako pintool station. The assay plates were incubated at room temperature for 10 min. Next, 1 uL of NKH477 at 200nM was added into the plates. After the assay plates were incubated at room temperature for an additional 30 min, 2.5 ul/well of cAMP-d2 and 2.5 ul/well of anti-cAMP-cryptate were added respectively into the assay plates using a Flying Reagent Dispenser. The plates were incubated at room temperature for 1 h. The fluorescence intensity in the plates was measured at 340 nm excitation and 665 & 620 nm emission by an Envision plate reader.
# % is scaled to controls: 0 for no effect and ±100 for the full control effect.
# Sequence of D(2) dopamine receptor (Homo sapiens) (P14416 whole entry, looked up): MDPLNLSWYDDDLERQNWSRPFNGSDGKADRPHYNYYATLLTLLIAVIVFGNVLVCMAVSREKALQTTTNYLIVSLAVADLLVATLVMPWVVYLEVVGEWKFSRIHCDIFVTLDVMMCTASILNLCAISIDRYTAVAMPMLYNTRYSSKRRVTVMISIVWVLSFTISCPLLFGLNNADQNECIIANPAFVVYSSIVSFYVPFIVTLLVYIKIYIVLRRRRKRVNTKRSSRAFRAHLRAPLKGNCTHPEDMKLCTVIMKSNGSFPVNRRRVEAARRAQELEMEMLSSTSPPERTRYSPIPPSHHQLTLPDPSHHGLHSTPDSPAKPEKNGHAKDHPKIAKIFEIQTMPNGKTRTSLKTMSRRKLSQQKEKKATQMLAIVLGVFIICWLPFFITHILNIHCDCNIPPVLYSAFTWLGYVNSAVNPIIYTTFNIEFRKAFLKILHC
SMILES,Potency,activation
O=C(O)c1cc2ccccc2cc1O,inactive,
NCC1(Cc2noc(=O)[nH]2)CCCCC1,,3.33%
CCC(C)(C)C1CCC(OC)CC1 (stereo not given),,5.27%
CCCCCCCCCCCCCCCC(=O)OC,,0.309% [at 19 µM]
CC1=CC[C@@H](C(C)(C)O)CC1,,0.0997%
COc1ccc(C(=O)NCc2ccc(OCCN(C)C)cc2)cc1OC,,-13.7% [at 42.5 µM]
CCOC(/C=C(\C)CCC=C(C)C)OCC,,-0.684%
COC(=O)CCC(=O)O,,4.61%
COc1ccc(Cl)cc1C,,4.19%
CC(C)(O)C#CC(C)(C)O,,1.31%
CC(=O)CC/C=C(\C)CC/C=C(\C)CC/C=C(\C)CCC=C(C)C,,-4.89% [at 42.5 µM]
Clc1cc(Cl)c(Cl)c(Cl)c1Cl,,3.46%
Cc1ccc(C2OC[C@@H]3OC(c4ccc(C)cc4)O[C@H]([C@H](O)CO)[C@@H]3O2)cc1 (stereo not given in full),,-0.0551%
CC(=O)OC1CC(C)OC(C)O1 (stereo not given),inactive,
NC(=O)Cc1cccc2ccccc12,,3.32%
CCCC(O)C(O)CO (stereo not given),,-5.86%
CSc1ccc2c(c1)N(CCC1CCCCN1C)c1ccccc1S2 (stereo not given),inactive,
CC(C)(C)c1ccc(C=O)cc1,,6.35%
CCC/C=C/C=O,inactive,
O=C(O)c1ccco1,,-6.51%

SMILES,Potency,activation
CCC(=O)O[C@H]1[C@H](O[C@@H]2[C@@H](C)[C@H](O[C@H]3C[C@@](C)(OC)[C@@H](O)[C@H](C)O3)[C@@H](C)C(=O)O[C@H](CC)[C@@](C)(O)[C@H](O)[C@@H](C)C(=O)[C@H](C)C[C@@]2(C)O)O[C@H](C)C[C@@H]1N(C)C,inactive,
O=S(=O)(O)c1cccc2c(S(=O)(=O)O)cccc12,,2.8%
Cn1cnc([N+](=O)[O-])c1Sc1ncnc2nc[nH]c12,inactive,
Cl/C(=C\n1cncn1)c1ccc(Cl)cc1Cl,,-3.34% [at 42.5 µM]
COC(=O)c1ccc(C)cc1C1=NC(C)(C(C)C)C(=O)N1 (stereo not given),,-9.97%
CCCOC(C(=O)OC1CCN(C)CC1)(c1ccccc1)c1ccccc1,,-1.45% [at 42.5 µM]
CC(=O)S[C@H](C(=O)N[C@H]1Cc2ccccc2[C@H]2CCC[C@@H](C(=O)O)N2C1=O)C(C)C,,1.03%
CC(C)(N=C=O)c1cccc(C(C)(C)N=C=O)c1,inactive,
COc1cc(/C=C/C(N)=O)cc(OC)c1OC,,-0.733% [at 42.5 µM]
CCOC(=O)[C@H](CCc1ccccc1)N[C@@H](C)C(=O)N1C(=O)N(C)C[C@H]1C(=O)O,,3.2% [at 42.5 µM]
CC(COCC(C)OC(=O)c1ccccc1)OC(=O)c1ccccc1 (stereo not given),inactive,
CC/C=C\CCO,,-0.0216%
COc1cccc(OC)c1C(=O)N[C@@H]1C(=O)N2[C@@H]1SC(C)(C)[C@@H]2C(=O)O,,3.57% [at 42.5 µM]
CCCCNc1ccccc1,,5.9%
O=C1C(O)=C(O)C(=O)C(O)=C1O,,-11.5% [at 42.5 µM]
O=C(O)c1ccccc1[N+](=O)[O-],,-1.5%
O=C1Nc2ccccc2C1=O,,1.16%
CCCCN(CCO)CCO,,-1.77%
CC1(C)C(=O)N(Br)C(=O)N1Cl,,-0.073%
O=C1OC(CN2CCOCC2)CN1/N=C/c1ccc([N+](=O)[O-])o1 (stereo not given),,-12.5% [at 42.5 µM]
